Experiments:
[1] = biological target: Platelet-derived growth factor receptor beta (Homo sapiens) (UniProt P09619); details: at 1 µM;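 note: each value is a mean percent inhibition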
[2] = biological target: Tyrosine-protein kinase FRK (Homo sapiens) (UniProt P42685); details: at 0.1 µM
[3] = biological target: Tyrosine-protein kinase FRK (Homo sapiens) (UniProt P42685); details: at 1 µM
[4] = biological target: Protein-tyrosine kinase 2-beta (Homo sapiens) (UniProt Q14289); details: at 0.1 µM
[5] = biological target: Protein-tyrosine kinase 2-beta (Homo sapiens) (UniProt Q14289); details: at 1 µM
[6] = biological target: Proto-oncogene tyrosine-protein kinase receptor Ret (Homo sapiens) (UniProt P07949); details: at 0.1 µM
Chain of Proto-oncogene tyrosine-protein kinase receptor Ret (Homo sapiens) (P07949 whole entry): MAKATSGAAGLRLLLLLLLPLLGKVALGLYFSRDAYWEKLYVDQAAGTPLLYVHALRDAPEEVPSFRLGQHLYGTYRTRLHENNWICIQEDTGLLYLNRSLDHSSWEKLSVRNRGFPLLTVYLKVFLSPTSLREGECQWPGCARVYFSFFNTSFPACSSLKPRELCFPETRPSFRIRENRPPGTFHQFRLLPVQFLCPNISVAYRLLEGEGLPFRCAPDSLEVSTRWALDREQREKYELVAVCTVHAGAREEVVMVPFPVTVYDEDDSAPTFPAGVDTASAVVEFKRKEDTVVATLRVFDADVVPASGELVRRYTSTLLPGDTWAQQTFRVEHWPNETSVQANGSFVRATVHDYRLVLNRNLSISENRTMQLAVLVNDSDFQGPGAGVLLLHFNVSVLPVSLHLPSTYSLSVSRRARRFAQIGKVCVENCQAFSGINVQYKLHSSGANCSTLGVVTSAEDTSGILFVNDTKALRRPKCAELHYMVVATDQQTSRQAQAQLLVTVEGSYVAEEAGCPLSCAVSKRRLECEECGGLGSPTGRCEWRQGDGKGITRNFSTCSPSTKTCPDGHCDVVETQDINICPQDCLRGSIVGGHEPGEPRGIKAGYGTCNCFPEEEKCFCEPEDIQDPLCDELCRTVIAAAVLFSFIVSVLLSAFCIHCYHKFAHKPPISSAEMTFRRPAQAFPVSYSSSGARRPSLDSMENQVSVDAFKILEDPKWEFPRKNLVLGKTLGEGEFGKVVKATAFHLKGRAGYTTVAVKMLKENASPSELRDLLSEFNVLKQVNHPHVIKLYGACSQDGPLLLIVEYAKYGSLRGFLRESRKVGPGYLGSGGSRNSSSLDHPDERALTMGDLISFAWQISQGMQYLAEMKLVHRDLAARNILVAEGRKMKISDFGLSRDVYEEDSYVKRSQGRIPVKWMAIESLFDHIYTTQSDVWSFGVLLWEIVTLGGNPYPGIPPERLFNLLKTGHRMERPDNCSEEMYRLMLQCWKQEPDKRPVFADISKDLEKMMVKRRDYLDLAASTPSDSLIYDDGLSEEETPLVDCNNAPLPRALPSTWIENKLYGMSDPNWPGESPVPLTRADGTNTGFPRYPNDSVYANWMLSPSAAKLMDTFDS

[7] = biological target: Proto-oncogene tyrosine-protein kinase receptor Ret (Homo sapiens) (UniProt P07949); details: at 1 µM
[8] = system: Proto-oncogene tyrosine-protein kinase receptor Ret (Homo sapiens), P07949 [V804L]; details: at 0.1 µM
Chain of Proto-oncogene tyrosine-protein kinase receptor Ret (Homo sapiens), P07949 [V804L] (P07949 whole entry V804L): as the sequence (P07949 whole entry) above, with V804L counted along it

[9] = system: Proto-oncogene tyrosine-protein kinase receptor Ret (Homo sapiens), P07949 [V804L]; details: at 1 µM
[10] = system: Proto-oncogene tyrosine-protein kinase receptor Ret (Homo sapiens), P07949 [Y791F]; details: at 0.1 µM
Chain of Proto-oncogene tyrosine-protein kinase receptor Ret (Homo sapiens), P07949 [Y791F] (P07949 whole entry Y791F): as the sequence (P07949 whole entry) above, with Y791F counted along it

[11] = system: Proto-oncogene tyrosine-protein kinase receptor Ret (Homo sapiens), P07949 [Y791F]; details: at 1 µM
[12] = biological target: Macrophage-stimulating protein receptor (Homo sapiens) (UniProt Q04912); details: at 0.1 µM
[13] = biological target: Macrophage-stimulating protein receptor (Homo sapiens) (UniProt Q04912); details: at 1 µM
[14] = biological target: Proto-oncogene tyrosine-protein kinase ROS (Homo sapiens) (UniProt P08922); details: at 0.1 µM
[15] = biological target: Proto-oncogene tyrosine-protein kinase ROS (Homo sapiens) (UniProt P08922); details: at 1 µM
[16] = biological target: Proto-oncogene tyrosine-protein kinase Src (Homo sapiens) (UniProt P12931); details: at 0.1 µM
Chain of Proto-oncogene tyrosine-protein kinase Src (Homo sapiens) (P12931 2-536 limits assumed): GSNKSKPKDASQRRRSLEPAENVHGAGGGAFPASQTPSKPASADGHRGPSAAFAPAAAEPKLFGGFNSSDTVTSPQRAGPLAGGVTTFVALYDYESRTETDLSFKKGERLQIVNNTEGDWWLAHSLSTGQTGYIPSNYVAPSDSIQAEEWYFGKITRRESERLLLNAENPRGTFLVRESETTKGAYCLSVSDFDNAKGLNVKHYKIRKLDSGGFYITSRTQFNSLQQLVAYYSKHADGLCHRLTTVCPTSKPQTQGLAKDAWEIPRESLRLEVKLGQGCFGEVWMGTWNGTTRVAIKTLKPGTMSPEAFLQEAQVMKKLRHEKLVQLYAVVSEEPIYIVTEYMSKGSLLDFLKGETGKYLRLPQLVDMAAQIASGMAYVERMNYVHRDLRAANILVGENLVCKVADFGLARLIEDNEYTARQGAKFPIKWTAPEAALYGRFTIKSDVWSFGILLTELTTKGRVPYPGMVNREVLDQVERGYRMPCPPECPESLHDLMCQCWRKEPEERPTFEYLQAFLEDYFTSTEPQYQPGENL

[17] = biological target: Proto-oncogene tyrosine-protein kinase Src (Homo sapiens) (UniProt P12931); details: at 1 µM
[18] = biological target: Tyrosine-protein kinase Srms (Homo sapiens) (UniProt Q9H3Y6); details: at 0.1 µM
Chain of Tyrosine-protein kinase Srms (Homo sapiens) (Q9H3Y6 whole entry): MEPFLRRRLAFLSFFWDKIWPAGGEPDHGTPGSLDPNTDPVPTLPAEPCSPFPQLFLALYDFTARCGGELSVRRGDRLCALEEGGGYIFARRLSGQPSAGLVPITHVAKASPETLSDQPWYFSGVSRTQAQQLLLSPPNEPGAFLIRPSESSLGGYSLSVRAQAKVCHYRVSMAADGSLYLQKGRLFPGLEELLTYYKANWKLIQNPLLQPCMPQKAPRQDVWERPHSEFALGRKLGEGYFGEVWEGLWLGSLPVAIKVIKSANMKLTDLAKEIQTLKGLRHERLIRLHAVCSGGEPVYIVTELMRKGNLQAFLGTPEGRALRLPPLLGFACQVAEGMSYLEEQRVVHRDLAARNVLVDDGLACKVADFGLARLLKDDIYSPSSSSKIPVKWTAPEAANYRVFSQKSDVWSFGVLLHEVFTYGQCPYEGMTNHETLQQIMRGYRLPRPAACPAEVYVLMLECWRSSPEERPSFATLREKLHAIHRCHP

[19] = biological target: Tyrosine-protein kinase Srms (Homo sapiens) (UniProt Q9H3Y6); details: at 1 µM
[20] = biological target: Tyrosine-protein kinase SYK (Homo sapiens) (UniProt P43405); details: at 0.1 µM;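 note: reported percentages are mean inhibition values for SYK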

Chain of Platelet-derived growth factor receptor beta (Homo sapiens) (P09619 whole entry): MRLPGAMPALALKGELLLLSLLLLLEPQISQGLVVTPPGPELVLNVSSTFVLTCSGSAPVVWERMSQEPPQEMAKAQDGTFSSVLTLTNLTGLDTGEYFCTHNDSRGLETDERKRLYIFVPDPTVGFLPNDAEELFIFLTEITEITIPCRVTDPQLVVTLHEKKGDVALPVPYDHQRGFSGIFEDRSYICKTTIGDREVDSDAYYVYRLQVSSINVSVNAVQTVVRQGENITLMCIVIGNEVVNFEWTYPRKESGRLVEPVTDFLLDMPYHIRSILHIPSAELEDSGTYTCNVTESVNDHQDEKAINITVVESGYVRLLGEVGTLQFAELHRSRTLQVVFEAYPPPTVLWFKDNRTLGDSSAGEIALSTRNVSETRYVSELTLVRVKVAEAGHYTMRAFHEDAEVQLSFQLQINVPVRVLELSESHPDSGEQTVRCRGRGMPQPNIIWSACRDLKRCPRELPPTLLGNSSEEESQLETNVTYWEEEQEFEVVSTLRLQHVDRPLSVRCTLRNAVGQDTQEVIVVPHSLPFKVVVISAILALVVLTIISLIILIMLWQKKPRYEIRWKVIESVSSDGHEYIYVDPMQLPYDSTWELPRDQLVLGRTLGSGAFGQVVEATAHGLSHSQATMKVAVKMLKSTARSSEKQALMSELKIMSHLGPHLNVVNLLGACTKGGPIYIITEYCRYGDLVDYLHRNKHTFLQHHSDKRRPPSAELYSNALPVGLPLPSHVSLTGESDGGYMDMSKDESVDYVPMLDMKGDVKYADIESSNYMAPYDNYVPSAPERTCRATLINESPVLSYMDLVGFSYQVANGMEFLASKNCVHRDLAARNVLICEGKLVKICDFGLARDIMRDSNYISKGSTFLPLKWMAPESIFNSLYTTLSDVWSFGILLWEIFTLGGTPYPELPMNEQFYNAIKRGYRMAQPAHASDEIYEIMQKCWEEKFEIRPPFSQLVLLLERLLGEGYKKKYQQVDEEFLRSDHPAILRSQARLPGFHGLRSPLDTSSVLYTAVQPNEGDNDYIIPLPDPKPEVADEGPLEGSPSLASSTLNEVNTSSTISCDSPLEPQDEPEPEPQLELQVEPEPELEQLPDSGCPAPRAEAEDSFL
Chain of Tyrosine-protein kinase FRK (Homo sapiens) (P42685 whole entry): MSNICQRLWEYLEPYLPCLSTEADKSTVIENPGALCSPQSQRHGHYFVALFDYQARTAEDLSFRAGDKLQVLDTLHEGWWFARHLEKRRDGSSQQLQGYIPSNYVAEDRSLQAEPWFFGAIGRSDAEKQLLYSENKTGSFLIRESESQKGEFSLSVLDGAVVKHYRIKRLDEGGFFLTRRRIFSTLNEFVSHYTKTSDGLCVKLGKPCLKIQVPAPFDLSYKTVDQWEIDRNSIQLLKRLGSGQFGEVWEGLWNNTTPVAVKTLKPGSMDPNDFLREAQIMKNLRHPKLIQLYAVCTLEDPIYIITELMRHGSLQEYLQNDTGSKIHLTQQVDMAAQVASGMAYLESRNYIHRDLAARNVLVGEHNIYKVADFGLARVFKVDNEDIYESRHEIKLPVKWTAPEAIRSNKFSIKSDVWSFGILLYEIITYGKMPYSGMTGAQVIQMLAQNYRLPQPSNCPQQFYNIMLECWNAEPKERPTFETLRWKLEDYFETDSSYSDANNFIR
Chain of Protein-tyrosine kinase 2-beta (Homo sapiens) (Q14289 whole entry, looked up): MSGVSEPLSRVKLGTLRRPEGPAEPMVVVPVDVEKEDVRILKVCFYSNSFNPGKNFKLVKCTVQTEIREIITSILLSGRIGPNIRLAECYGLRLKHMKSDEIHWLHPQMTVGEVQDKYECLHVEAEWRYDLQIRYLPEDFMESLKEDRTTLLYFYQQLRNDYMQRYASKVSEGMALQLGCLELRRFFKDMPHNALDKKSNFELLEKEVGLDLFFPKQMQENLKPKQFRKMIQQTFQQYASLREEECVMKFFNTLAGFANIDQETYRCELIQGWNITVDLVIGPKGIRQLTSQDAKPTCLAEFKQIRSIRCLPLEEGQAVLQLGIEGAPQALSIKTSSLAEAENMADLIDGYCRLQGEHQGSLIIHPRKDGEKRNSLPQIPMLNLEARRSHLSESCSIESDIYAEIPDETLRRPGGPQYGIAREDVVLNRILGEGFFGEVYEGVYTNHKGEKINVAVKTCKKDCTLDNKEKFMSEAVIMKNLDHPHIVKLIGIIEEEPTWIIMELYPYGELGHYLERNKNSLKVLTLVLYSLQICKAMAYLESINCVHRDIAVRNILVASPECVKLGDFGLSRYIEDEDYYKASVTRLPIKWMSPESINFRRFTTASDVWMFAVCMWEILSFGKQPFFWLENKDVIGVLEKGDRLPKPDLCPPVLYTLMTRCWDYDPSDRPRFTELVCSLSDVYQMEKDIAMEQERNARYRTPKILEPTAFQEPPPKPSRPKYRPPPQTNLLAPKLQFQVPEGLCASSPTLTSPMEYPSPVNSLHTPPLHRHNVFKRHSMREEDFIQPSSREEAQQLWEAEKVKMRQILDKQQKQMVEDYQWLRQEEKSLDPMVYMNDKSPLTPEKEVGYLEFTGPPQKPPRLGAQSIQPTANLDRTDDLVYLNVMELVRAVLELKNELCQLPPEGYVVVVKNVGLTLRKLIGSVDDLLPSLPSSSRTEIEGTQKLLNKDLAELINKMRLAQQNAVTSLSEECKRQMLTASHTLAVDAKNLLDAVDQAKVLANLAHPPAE

Structure (SMILES) | inhibition [1] | inhibition [2] | inhibition [3] | inhibition [4] | inhibition [5] | inhibition [6] | inhibition [7] | inhibition [8] | inhibition [9] | inhibition [10] | inhibition [11] | inhibition [12] | inhibition [13] | inhibition [14] | inhibition [15] | inhibition [16] | inhibition [17] | inhibition [18] | inhibition [19] | inhibition [20]
Nc1nccc(C#Cc2cncnc2Nc2ccc(OCc3cccc(F)c3)c(Cl)c2)n1 | 11.6% | 2.59% | 0.85% | 8.24% | 14.2% | 1.17% | 5.76% | 10.1% | 15% | 4.88% | 10.5% | -0.99% | 9.09% | 7.35% | 16.2% | 0.36% | 7.62% | 0.29% | -3.68% | -6.1%
NC(=O)c1cccc(Nc2nccc(Nc3cccc(F)c3)n2)c1 | 54.2% | 1.18% | 11.8% | 1.12% | 25.4% | -0.62% | 26.8% | 1.12% | 13.8% | 3.72% | 37.9% | -6.8% | 5.75% | 18.8% | 60.8% | 16.7% | 64.8% | 1.56% | 5.6% | 0.43%
O=C1Nc2ccccc2/C1=C/Nc1ccc2[nH]c(=O)[nH]c2c1 | 56.7% | 6.33% | 8.07% | 20.6% | 46.4% | 23.7% | 61.3% | 32.4% | 75.4% | 25.8% | 67% | 5.9% | 10.9% | 3.89% | 11.8% | 5.5% | 31% | -2.08% | 3.2% | 3.76%
CN(C)CCCn1c(-c2nonc2N)nc2cnccc21 | 11.6% | 2.2% | 1.55% | 9.44% | 4.55% | 7.25% | 8.04% | 1.93% | 2.02% | 2.47% | 8.31% | 1.31% | 3.53% | 5.53% | 4.62% | 2.96% | 6.8% | -0.98% | -4.16% | -4.3%
CC(C)c1ccc2c(c1)NC(=O)/C2=N/Nc1ccc(S(N)(=O)=O)cc1 | 29.8% | -0.9% | 2.77% |  |  | 8.25% | 34% | 1.58% | 6.41% | 4.75% | 30.7% | 1.23% | -1.8% | 0.66% | 3.01% | 3.8% | 14% | 0.59% | 0.2% | 1.61%
C[C@@H](Oc1cc(-n2cnc3ccc(OCC4CCN(C)CC4)cc32)sc1C(N)=O)c1ccccc1C(F)(F)F | 81.5% | -0.4% | 0.5% | -2.32% | 6.22% | 2.63% | 11.6% | 2.09% | 18.5% | 1.2% | 18.4% | -0.38% | 9.36% | 0.2% | 7.21% | -1.27% | 21.3% | 1.72% | 2.5% | 0.48%
Cc1ccc(NC(=O)CC2CC2)cc1-c1ccc(C(=O)NCC2CC2)cc1 | 8.86% | 2.5% | 2.58% | 5.55% | 9.67% | 4.79% | 9.25% | 2.68% | 10% | 7.7% | 28.8% | -0.78% | 1.45% | 4.69% | 8.56% | 4.43% | 8.28% | 0.3% | 5.61% | -2.32%
Cc1ccc2c(c1)/C(=N/Nc1ccc(S(N)(=O)=O)cc1)C(=O)N2 | 31.7% | -0.61% | 0.7% | 1.76% | 0.28% | 3.85% | 18.8% | 7.64% | 35.4% | 8.06% | 18.2% | -3.95% | -1.57% | 2.42% | 4.27% | 0.59% | 6.44% | -1.38% | -2.68% | 2.17%
